# Experimental data published in paper PMC7862700, “An all-to-all approach to the identification of sequence-specific readers for epigenetic DNA modifications on cytosine”.
# Experiments:
# Assay in all cases: DAPPL (digital affinity profiling via proximity ligation, sequencing); 10 mM Tris-HCl pH 7.5, 50 mM NaCl, 1 mM DTT, 4% glycerol, room temperature, 30 min; GST-TFs on glutathione beads, 16-mer random dsDNA library, 0.1% formaldehyde crosslink after washing; high values mean tight binding
# Conditions in all cases: protein: recombinant; tags: N-terminal GST; dsDNA, one strand shown
# FEV = target: T1, FEV (Homo sapiens, UniProt Q99581 1-238)
# T1 sequence: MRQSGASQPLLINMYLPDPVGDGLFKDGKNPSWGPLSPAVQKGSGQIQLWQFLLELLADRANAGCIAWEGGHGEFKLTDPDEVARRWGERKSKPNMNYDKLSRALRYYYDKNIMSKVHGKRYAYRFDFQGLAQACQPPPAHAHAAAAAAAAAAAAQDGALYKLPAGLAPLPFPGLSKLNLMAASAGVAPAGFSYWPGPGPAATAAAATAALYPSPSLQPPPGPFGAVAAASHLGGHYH
# In short: (§1)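 After expression in yeast as GST fusions, human transcription factors were bound to glutathione beads, DNA-barcoded and mixed with a tag-only sample. The pools were incubated with 200 nmole of a 16-mer random double-stranded DNA library in Tris/NaCl/DTT/glycerol buffer (30 min, room temperature), washed and crosslinked with 0.1% formaldehyde. Proximity ligation with BsaI/T4 ligase ran for 1 h at 37 °C, before PCR amplification and sequencing on an Illumina NextSeq500. Binding signal is a hexamer's read frequency for a factor divided by its frequency for the tag-only sample.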
# ETV5 = ETV5 (Homo sapiens, UniProt P41161 1-510)
# Sequence of ETV5 (P41161 whole entry): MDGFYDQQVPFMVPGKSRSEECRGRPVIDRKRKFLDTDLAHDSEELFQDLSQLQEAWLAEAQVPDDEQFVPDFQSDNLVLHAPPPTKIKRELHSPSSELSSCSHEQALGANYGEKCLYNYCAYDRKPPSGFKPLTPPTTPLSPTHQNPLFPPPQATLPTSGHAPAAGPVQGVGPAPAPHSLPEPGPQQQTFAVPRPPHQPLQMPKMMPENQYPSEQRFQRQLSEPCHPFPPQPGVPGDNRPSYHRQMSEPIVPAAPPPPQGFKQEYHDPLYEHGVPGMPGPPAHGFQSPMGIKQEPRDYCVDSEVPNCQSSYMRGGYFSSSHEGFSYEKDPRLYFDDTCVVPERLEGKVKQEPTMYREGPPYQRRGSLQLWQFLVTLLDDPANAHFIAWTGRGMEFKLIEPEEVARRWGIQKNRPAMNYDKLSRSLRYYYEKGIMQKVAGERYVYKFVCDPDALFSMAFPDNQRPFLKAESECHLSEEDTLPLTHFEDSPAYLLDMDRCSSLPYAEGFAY
# In short: as §1
# SPIC = target: T2, SPIC (Homo sapiens, UniProt Q8N5J4 1-248)
# T2 sequence: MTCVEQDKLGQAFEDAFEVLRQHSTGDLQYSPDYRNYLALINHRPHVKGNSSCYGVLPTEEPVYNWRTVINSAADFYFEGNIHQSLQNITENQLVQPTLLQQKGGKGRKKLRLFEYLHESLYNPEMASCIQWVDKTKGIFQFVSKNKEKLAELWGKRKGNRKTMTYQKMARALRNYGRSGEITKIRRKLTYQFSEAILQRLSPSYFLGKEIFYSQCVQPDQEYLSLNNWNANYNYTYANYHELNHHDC
# In short: as §1
# ELF4 = ELF4 (Homo sapiens, UniProt Q99607 1-663)
# Sequence of ELF4 (Q99607 whole entry): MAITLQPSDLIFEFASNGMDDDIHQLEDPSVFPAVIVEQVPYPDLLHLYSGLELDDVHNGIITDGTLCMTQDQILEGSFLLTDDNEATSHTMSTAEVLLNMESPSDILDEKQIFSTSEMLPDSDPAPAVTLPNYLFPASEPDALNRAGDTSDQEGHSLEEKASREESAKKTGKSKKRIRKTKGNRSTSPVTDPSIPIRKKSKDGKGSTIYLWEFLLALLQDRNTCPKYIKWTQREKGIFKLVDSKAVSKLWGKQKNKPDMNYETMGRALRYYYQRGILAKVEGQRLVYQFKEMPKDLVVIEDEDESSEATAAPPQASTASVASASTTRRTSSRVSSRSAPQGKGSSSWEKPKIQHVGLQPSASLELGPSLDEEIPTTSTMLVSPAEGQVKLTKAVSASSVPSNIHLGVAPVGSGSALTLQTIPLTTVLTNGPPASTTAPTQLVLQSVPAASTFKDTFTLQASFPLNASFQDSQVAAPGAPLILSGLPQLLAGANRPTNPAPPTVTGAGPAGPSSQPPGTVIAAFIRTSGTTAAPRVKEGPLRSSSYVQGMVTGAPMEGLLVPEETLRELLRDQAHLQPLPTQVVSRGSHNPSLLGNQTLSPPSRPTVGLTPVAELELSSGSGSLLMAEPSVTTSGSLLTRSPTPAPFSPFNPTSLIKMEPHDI
# In short: as §1
# ELK4 = target: T3, ELK4 (Homo sapiens, UniProt P28324-2 1-405)
# T3 sequence: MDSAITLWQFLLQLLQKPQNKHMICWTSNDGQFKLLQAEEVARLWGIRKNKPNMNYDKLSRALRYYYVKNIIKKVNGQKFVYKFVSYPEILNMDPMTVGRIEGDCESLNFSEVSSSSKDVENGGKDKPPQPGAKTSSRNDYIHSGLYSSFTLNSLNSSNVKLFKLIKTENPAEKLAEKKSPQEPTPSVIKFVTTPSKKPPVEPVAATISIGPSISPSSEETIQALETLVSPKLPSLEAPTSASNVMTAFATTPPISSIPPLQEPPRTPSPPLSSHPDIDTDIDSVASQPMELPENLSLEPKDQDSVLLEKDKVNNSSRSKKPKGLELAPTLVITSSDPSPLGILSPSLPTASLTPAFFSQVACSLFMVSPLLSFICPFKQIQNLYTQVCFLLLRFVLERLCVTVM
# In short: as §1
# ETV2 = target: T4, ETV2 (Homo sapiens, UniProt O00321 1-342)
# T4 sequence: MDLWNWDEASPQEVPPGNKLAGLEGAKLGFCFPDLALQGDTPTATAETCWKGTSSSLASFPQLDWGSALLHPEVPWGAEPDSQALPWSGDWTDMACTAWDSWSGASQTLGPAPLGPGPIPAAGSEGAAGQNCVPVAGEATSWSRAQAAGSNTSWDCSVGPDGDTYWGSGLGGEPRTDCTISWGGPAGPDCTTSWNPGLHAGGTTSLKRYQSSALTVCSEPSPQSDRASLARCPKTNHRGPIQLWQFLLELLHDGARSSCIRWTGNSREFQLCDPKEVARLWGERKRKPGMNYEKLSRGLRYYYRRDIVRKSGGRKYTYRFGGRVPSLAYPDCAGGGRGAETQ
# In short: as §1
# ELF3 = target: T5, ELF3 (Homo sapiens, UniProt P78545 1-371)
# T5 sequence: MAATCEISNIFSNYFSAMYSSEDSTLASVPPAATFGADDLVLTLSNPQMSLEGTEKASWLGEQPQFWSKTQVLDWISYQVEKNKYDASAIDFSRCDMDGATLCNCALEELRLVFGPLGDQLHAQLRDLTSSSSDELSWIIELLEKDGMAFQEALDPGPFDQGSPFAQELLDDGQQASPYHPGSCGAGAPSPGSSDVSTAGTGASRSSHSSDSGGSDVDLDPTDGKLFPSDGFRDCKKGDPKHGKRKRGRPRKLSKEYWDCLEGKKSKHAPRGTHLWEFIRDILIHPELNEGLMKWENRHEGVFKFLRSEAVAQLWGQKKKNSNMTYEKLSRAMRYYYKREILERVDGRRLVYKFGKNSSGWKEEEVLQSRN
# In short: as §1
# ETV1 = ETV1 (Homo sapiens, UniProt P50549 1-477)
# Sequence of ETV1 (P50549 whole entry): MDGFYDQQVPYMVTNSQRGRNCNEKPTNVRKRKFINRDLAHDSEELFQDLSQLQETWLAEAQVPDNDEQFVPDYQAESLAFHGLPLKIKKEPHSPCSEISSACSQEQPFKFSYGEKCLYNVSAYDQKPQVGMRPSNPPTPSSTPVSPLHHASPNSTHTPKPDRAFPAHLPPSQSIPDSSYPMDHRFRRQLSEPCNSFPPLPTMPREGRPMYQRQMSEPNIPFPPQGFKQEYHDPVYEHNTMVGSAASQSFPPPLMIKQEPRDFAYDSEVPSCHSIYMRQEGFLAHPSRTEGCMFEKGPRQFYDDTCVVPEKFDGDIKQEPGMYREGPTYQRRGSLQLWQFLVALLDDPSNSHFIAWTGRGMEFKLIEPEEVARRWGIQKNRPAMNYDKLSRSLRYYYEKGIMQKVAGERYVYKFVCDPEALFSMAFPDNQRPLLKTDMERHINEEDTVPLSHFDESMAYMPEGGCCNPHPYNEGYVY
# In short: as §1
# ERF = target: T6, ERF (Homo sapiens, UniProt P50548 1-548)
# T6 sequence: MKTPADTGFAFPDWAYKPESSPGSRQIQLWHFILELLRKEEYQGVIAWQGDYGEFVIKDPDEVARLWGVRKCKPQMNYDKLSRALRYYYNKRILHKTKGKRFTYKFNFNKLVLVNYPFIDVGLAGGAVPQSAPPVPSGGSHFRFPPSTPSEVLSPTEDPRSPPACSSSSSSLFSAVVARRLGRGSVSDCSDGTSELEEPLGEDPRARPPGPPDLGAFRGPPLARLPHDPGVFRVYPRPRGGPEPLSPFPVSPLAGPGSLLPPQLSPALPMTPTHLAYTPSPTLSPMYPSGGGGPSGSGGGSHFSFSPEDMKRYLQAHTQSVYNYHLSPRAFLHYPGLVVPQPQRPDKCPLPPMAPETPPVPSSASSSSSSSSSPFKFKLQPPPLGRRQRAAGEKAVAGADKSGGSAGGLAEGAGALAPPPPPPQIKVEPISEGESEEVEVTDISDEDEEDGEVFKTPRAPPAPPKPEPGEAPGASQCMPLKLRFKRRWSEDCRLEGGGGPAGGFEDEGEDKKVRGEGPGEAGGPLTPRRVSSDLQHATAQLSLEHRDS
# In short: as §1
# ETV3L = target: T7, ETV3L (Homo sapiens, UniProt Q6ZN32 1-361)
# T7 sequence: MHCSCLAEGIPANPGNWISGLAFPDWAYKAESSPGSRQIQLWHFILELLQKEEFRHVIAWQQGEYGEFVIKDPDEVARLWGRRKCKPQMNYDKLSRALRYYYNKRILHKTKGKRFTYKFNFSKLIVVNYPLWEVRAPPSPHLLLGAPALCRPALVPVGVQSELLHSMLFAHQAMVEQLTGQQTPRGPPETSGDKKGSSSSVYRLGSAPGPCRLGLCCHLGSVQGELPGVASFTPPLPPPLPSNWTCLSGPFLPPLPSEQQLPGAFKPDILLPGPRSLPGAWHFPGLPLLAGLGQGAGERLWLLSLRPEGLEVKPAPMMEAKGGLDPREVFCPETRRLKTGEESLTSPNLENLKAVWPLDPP
# In short: as §1
# ETS2 = target: T8, ETS2 (Homo sapiens, UniProt P15036 1-469)
# T8 sequence: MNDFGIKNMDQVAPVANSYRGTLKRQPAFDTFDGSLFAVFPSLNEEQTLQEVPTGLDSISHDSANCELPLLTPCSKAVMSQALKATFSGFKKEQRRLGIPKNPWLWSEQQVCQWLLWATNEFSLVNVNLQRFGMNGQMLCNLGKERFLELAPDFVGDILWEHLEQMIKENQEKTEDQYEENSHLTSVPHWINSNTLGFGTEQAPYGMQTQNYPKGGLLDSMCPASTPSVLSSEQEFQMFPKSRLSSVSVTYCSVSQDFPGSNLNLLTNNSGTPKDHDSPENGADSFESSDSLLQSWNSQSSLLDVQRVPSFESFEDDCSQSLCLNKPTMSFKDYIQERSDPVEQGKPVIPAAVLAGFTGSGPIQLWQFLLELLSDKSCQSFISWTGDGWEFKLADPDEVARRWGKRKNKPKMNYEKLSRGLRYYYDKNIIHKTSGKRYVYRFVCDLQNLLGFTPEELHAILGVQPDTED
# In short: as §1
# SPDEF = target: T9, SPDEF (Homo sapiens, UniProt O95238 1-335)
# T9 sequence: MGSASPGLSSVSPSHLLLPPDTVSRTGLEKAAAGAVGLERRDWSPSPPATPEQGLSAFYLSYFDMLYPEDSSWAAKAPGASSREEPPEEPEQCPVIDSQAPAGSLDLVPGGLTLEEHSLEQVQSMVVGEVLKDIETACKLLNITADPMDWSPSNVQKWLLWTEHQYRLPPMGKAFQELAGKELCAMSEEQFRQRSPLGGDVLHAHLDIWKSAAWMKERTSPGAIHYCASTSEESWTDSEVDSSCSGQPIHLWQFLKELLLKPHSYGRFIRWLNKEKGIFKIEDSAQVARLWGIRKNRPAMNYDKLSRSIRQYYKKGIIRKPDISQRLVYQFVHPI
# In short: as §1
# ETV7 = target: T10, ETV7 (Homo sapiens, UniProt Q9Y603 1-341)
# T10 sequence: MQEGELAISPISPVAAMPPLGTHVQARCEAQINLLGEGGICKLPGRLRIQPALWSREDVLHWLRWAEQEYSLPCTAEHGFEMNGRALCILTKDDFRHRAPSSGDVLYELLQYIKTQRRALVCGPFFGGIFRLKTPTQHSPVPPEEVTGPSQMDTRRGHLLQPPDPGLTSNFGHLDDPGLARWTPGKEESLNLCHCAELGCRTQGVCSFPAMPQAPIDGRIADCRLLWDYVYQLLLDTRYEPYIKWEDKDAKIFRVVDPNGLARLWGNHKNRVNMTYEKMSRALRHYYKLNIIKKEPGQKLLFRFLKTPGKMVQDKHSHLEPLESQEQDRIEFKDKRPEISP
# In short: as §1
# ELF5 = target: T11, ELF5 (Homo sapiens, UniProt Q9UKW6-2 1-255)
# T11 sequence: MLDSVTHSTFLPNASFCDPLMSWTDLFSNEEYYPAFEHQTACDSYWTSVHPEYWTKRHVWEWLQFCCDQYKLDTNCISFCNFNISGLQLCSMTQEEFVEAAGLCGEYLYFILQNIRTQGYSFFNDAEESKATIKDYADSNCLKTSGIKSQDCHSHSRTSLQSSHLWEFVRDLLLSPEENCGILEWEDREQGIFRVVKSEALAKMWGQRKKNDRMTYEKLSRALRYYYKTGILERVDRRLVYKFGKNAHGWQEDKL
# In short: as §1
# ETV6 = ETV6 (Homo sapiens, UniProt P41212 1-452)
# Sequence of ETV6 (P41212 whole entry): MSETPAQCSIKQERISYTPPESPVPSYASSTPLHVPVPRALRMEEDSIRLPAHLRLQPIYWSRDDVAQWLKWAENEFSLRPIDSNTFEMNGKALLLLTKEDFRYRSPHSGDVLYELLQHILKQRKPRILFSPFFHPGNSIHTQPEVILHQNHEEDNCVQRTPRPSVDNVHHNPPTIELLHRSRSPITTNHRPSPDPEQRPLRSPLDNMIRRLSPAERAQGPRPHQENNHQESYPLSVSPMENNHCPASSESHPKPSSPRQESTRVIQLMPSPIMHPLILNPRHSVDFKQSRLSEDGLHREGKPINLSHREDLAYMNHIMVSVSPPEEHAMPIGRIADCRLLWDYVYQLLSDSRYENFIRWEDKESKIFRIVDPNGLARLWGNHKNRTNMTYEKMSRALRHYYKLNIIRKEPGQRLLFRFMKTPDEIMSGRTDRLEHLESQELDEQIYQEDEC
# In short: as §1
# ETV3 = target: T12, ETV3 (Homo sapiens, UniProt P41162-2 1-143)
# T12 sequence: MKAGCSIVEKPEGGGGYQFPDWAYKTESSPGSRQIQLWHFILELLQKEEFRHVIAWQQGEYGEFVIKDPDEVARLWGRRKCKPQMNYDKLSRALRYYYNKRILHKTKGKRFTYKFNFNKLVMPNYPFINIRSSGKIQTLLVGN
# In short: as §1
Sequence,binding signal (FEV),binding signal (ETV5),binding signal (SPIC),binding signal (ELF4),binding signal (ELK4),binding signal (ETV2),binding signal (ELF3),binding signal (ETV1),binding signal (ERF),binding signal (ETV3L),binding signal (ETS2),binding signal (SPDEF),binding signal (ETV7),binding signal (ELF5),binding signal (ETV6),binding signal (ETV3)
TGTCTG,"1.15 fold enrichment (6-mer frequency, TF over GST control)","1.09 fold enrichment (6-mer frequency, TF over GST control)","1.33 fold enrichment (6-mer frequency, TF over GST control)","1.04 fold enrichment (6-mer frequency, TF over GST control)","1.02 fold enrichment (6-mer frequency, TF over GST control)","1.21 fold enrichment (6-mer frequency, TF over GST control)","1.21 fold enrichment (6-mer frequency, TF over GST control)","1.04 fold enrichment (6-mer frequency, TF over GST control)","1.09 fold enrichment (6-mer frequency, TF over GST control)","1.05 fold enrichment (6-mer frequency, TF over GST control)","1.09 fold enrichment (6-mer frequency, TF over GST control)","1.15 fold enrichment (6-mer frequency, TF over GST control)","1.02 fold enrichment (6-mer frequency, TF over GST control)","1.15 fold enrichment (6-mer frequency, TF over GST control)","1.12 fold enrichment (6-mer frequency, TF over GST control)",
TGTGCC,"1.2 fold enrichment (6-mer frequency, TF over GST control)","1.21 fold enrichment (6-mer frequency, TF over GST control)","1.12 fold enrichment (6-mer frequency, TF over GST control)","1.17 fold enrichment (6-mer frequency, TF over GST control)","1.32 fold enrichment (6-mer frequency, TF over GST control)","1.23 fold enrichment (6-mer frequency, TF over GST control)","1.03 fold enrichment (6-mer frequency, TF over GST control)","1.05 fold enrichment (6-mer frequency, TF over GST control)","1.01 fold enrichment (6-mer frequency, TF over GST control)","1.19 fold enrichment (6-mer frequency, TF over GST control)","1.07 fold enrichment (6-mer frequency, TF over GST control)","1.17 fold enrichment (6-mer frequency, TF over GST control)","1.04 fold enrichment (6-mer frequency, TF over GST control)","1.05 fold enrichment (6-mer frequency, TF over GST control)","1.21 fold enrichment (6-mer frequency, TF over GST control)","1.13 fold enrichment (6-mer frequency, TF over GST control)"
CAACCC,"1.21 fold enrichment (6-mer frequency, TF over GST control)","1.23 fold enrichment (6-mer frequency, TF over GST control)","1.23 fold enrichment (6-mer frequency, TF over GST control)","1.34 fold enrichment (6-mer frequency, TF over GST control)","1.22 fold enrichment (6-mer frequency, TF over GST control)","1.17 fold enrichment (6-mer frequency, TF over GST control)","1.34 fold enrichment (6-mer frequency, TF over GST control)","1.18 fold enrichment (6-mer frequency, TF over GST control)","1.22 fold enrichment (6-mer frequency, TF over GST control)","1.25 fold enrichment (6-mer frequency, TF over GST control)","1.28 fold enrichment (6-mer frequency, TF over GST control)","1.2 fold enrichment (6-mer frequency, TF over GST control)","1.15 fold enrichment (6-mer frequency, TF over GST control)","1.2 fold enrichment (6-mer frequency, TF over GST control)","1.22 fold enrichment (6-mer frequency, TF over GST control)","1.27 fold enrichment (6-mer frequency, TF over GST control)"
